# Measurements from the supplement of paper PMC10681739.
# Columns and labels:
# [1] = target: T1, ETS1 (UniProt P14921); test: ETS1 binding intensity (PBM fluorescence), ETS1 alone (arbitrary fluorescence units); higher = stronger binding; settings: ETS1 concentration 1 nM; RUNX1 concentration 0 nM
# T1 sequence: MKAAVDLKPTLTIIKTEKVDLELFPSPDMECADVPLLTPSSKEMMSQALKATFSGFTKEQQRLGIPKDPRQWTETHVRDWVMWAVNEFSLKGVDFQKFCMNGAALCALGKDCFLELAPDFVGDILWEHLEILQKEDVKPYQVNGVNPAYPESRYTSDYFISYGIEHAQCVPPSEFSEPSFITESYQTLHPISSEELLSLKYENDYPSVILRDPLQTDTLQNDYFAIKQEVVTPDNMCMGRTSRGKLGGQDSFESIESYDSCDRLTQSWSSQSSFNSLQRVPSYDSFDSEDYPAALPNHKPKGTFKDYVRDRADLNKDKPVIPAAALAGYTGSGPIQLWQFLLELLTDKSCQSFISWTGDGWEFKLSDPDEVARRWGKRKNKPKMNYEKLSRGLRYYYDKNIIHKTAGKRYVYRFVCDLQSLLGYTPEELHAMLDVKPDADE
# [2] = target: T1, ETS1; test: ETS1 binding intensity (PBM fluorescence) in presence of RUNX1, normalised to ETS1-only experiment (arbitrary fluorescence units); higher = stronger binding; settings: ETS1 concentration 1 nM; RUNX1 concentration 25 nM
# [3] = target: RUNX1 (UniProt Q01196); test: RUNX1 binding intensity (PBM fluorescence) in presence of ETS1, normalised to RUNX1-only experiment (arbitrary fluorescence units); higher = stronger binding; settings: RUNX1 concentration 2 nM; ETS1 concentration 25 nM
# Method: (§1)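 Cooperative gcPBM on 36-bp genomic probes with neighbouring ETS1 and RUNX1 sites. Recombinant human RUNX1 (2 nM) was incubated alone or with ETS1 (25 nM) and detected with anti-RUNX1 antibody plus Alexa488 secondary. Values are medians over 4 replicate spots; the RUNX1+ETS1 data were normalised to the RUNX1-only data. The probes sit in constant array flanks that are not printed.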
# [4] = target: RUNX1 (UniProt Q01196); test: RUNX1 binding intensity (PBM fluorescence), RUNX1 alone (arbitrary fluorescence units); higher = stronger binding; settings: RUNX1 concentration 2 nM; ETS1 concentration 0 nM
# Method: as §1
# 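Throughout, for RUNX1 binding intensity (PBM fluorescence) in presence of ETS1, normalised to RUNX1-only experiment: Full-length recombinant human ETS1 or RUNX1 bound to double-stranded 36-bp genomic probes on microarrays, detected by protein-specific primary antibody and Alexa488 secondary, spot fluorescence as median of four replicate spots.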
# 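Throughout, for RUNX1 binding intensity (PBM fluorescence), RUNX1 alone: Full-length recombinant human RUNX1 bound to double-stranded 36-bp genomic probes on a high-density microarray, scored as Alexa488 fluorescence per spot via anti-RUNX1 antibody, median of four replicate spots.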
# Sequence of RUNX1 (Q01196 whole entry): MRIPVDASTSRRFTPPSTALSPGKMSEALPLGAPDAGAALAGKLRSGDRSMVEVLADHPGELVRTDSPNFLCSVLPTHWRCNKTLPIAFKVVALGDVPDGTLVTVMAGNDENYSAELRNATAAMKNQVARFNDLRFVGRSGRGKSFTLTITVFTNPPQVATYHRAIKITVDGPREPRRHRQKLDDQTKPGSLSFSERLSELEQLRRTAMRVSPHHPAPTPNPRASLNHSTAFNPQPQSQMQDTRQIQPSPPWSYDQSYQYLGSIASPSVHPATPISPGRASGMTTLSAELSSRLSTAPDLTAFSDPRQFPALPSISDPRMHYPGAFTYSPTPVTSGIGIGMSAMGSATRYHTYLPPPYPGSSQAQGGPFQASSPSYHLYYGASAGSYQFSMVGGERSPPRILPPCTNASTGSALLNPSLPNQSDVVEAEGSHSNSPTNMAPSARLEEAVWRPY
sequence,measurement,setting,value
ACCAAACGTCACATCCGCGGTGCTGCTGTAATCCCA,ETS1 binding intensity,[1],470
AAAACAACTTCCTTCCCCTCTCTCTCCACCACAGTC,ETS1 binding intensity,[1],554
CGTAGCGAGGAGCGGAAAACGCGGTAACCAAGGCGG,ETS1 binding intensity,[1],732
CTAGGGAGAGGATGTGAGTTTGTCTGTGGGGGTGGT,ETS1 binding intensity,[1],796
TCTAACGCTGAAGGAGGATGTGGTTTCCTATTGGAC,ETS1 binding intensity,[2],11500
same,RUNX1 binding intensity,[3],2110
AAGCTTCCTGGCCCTTTAAAAATGGCGGTTCCGCAC,ETS1 binding intensity,[1],519
CCTCCCGACCGGAAGCCCCGCCACAGAGCGGGTTGT,RUNX1 binding intensity,[4],848
same,ETS1 binding intensity,[2],8570
same,RUNX1 binding intensity,[3],2420
GCACCATCTCCCGACTTCCGCGGTGTCCCAGGTCCT,ETS1 binding intensity,[1],559
GAAGAAGTCAGGAAATGCTGCCGCAGCAGCCAGCCC,ETS1 binding intensity,[1],878
AGCTTTCCTTTTCCGGTTGCGGCGCCGCGCGTTGAT,RUNX1 binding intensity,[4],926
same,ETS1 binding intensity,[2],1820
same,RUNX1 binding intensity,[3],2340
ACGAGGTTGGCCTCATCCGGTGGTTTTCGCAGCACG,ETS1 binding intensity,[2],1280
same,RUNX1 binding intensity,[3],1710
TTCAAAGGAGTCCAAGGAAGTGGTTTAACAGCGATG,ETS1 binding intensity,[1],843
TATTGTGTACTTCCCCTTCATGTTGTGGTTGGCTTT,RUNX1 binding intensity,[4],1120
same,ETS1 binding intensity,[2],619
same,RUNX1 binding intensity,[3],1560
ACAGGAAACTAAAATAAGAACAGAAAACCAAGACAG,ETS1 binding intensity,[1],865
GTCTTCACATGTAGGGGAAGTGGGTTAGCGTAGGAG,ETS1 binding intensity,[1],951
GTGCAGACAGGAAATAGCTGCTCTGCGGCAGCCCGA,ETS1 binding intensity,[2],6350
same,RUNX1 binding intensity,[3],1070
TGGCTTGAGCTCAGGAAGTTGTGGCTGCAGTAAGCT,ETS1 binding intensity,[1],1470
GGCTTCCGCCGCCACCACTGCCCCTCAACCGCCACG,ETS1 binding intensity,[2],601
same,RUNX1 binding intensity,[3],2040
GAGCAACCAGGAAGAGCTTTGGCTGTGGGCTAAGAT,ETS1 binding intensity,[1],511
TGCTTAGAACACGGAAACACTGAGGTTTTACTTTGA,ETS1 binding intensity,[1],482
CTGTGGCCTAGAAGCTTCCTGCCGCAGCTCTGAGGA,ETS1 binding intensity,[1],534
GGACACAGGCTTCCGCGTTACCGACACCGCGTGGGG,RUNX1 binding intensity,[4],837
same,ETS1 binding intensity,[2],311
same,RUNX1 binding intensity,[3],934
TCGGAGACGGCGAAAGGAAACCGCAAGGAGGCCACC,ETS1 binding intensity,[2],2820
same,RUNX1 binding intensity,[3],9290
GTCACCATTTCCGGGCCTCCGCGGTGTCCCCACCCC,RUNX1 binding intensity,[4],1040
same,ETS1 binding intensity,[2],2870
same,RUNX1 binding intensity,[3],2900
TAGCATGTGAGCTTCCTGTGGGTTTGTGCAGCCCCA,ETS1 binding intensity,[2],654
same,RUNX1 binding intensity,[3],1440
GCCACACCCCCTTCCTGTTGTGTGTGGGGATTCATG,ETS1 binding intensity,[1],744
AGAGACAGCGGGCGGAAACCGCAGAAAAAGTTGAAA,RUNX1 binding intensity,[4],8270
same,ETS1 binding intensity,[2],3260
same,RUNX1 binding intensity,[3],14200
TCCCCTGTCTTCCGGAGGCTGCGGCGCAGCGGCGCA,ETS1 binding intensity,[1],403
TTAGCACATCCTGGGTACACAGACCACAGCCTCCTC,ETS1 binding intensity,[2],475
same,RUNX1 binding intensity,[3],2140
TTTTTTCCGCCTGTAGGGTCACATTGTGGTTGATTG,RUNX1 binding intensity,[4],1000
same,ETS1 binding intensity,[2],725
same,RUNX1 binding intensity,[3],1790
GGGGCCCCGGATGCACTGAGCGGCTGCGGCGCGGCT,ETS1 binding intensity,[1],613
TGCGCGCCGGCTTCCGCTGCGGCCAGTCGGGCGGCG,RUNX1 binding intensity,[4],647
same,ETS1 binding intensity,[2],635
same,RUNX1 binding intensity,[3],1240
CCGAGACACATGGGATGTGGGCGGGAGGAGGAATTG,ETS1 binding intensity,[1],715
CTCGGCGCGACGGATATTCCCGTGACCGCCGGGTTC,ETS1 binding intensity,[1],672
CAGTGGCTAAGGATCCGGTGTTGCGGTGATACATGA,ETS1 binding intensity,[2],643
same,RUNX1 binding intensity,[3],1280
GCCCAGGCAGGAAGCCAGGCGCCCACAGGTTGGCAG,ETS1 binding intensity,[2],1090
same,RUNX1 binding intensity,[3],923
AGGGCTGAAACAGGATGTGGTGAGTGAGGTAGGGTG,ETS1 binding intensity,[2],16600
same,RUNX1 binding intensity,[3],3160
GTTGAGTAGTGACAGGAAGTGACCGCAAGGGGGCGC,RUNX1 binding intensity,[4],1860
same,ETS1 binding intensity,[2],44800
same,RUNX1 binding intensity,[3],3540
GCACCGTCCCAGCATCCGGACACCACAGCGGCCCTT,ETS1 binding intensity,[1],602
GTGCTGAGCAGCTTCCCGTCTGCGGTGAAGACAGCC,ETS1 binding intensity,[2],1040
same,RUNX1 binding intensity,[3],1930
TGAGGAAGTGTAAGTCACAATAAGAAGCCACATATA,ETS1 binding intensity,[1],564
CACTTGTCCTTCCTGGCCTGCGGCCGCCACCACTTC,ETS1 binding intensity,[1],443
GCCACACTTCCGGCGGGGCTGCGACCGCAGAGGGGC,ETS1 binding intensity,[1],1170
same,RUNX1 binding intensity,[4],1140
CACCTCCTCTCCGGATGCGGTTTGTTCTGCTTGTAG,ETS1 binding intensity,[1],2580
same,RUNX1 binding intensity,[4],2210
AATGATTACCTAACAGGAAAACCACATTGGTCATTT,ETS1 binding intensity,[1],1150
TCAAGTTTGGTAACAGGATGTGGTAGGAGGAACACA,ETS1 binding intensity,[1],8320
same,RUNX1 binding intensity,[4],747
CTGGCTACAGGAAAAACAAAGTCAAACCACAGCACT,ETS1 binding intensity,[1],473
TTTATCATGAATGCAGGATGTGGGCAGACTCACAGC,ETS1 binding intensity,[1],2590
same,RUNX1 binding intensity,[4],691
CAGTGAACAGTTTCCTGTTCCTGTGGTTTTGACTTT,ETS1 binding intensity,[1],1230
same,RUNX1 binding intensity,[4],1420
GAGAATGAAGAGGAAATGTGGGGACAGACAGAACTG,ETS1 binding intensity,[1],1060
TTCAGGTGACTTCCGGCCGGACCGCTGAGGACGCGG,ETS1 binding intensity,[1],9020
same,RUNX1 binding intensity,[4],684
TAAGAAAAACAGTCATCCTGCGGTTTCCATTTGTGA,ETS1 binding intensity,[1],351
same,RUNX1 binding intensity,[4],6290
AACAAACCGGATGGGGTTGCCACCCGCAATCTTGTC,ETS1 binding intensity,[1],2030
same,RUNX1 binding intensity,[4],826
CTAGTTTCCTGTGGCTGCTATGACAAATGACCACAG,ETS1 binding intensity,[1],403
CAGAGGAGGAAGAGGAAGCCACAGCGATAGGGTCAC,ETS1 binding intensity,[1],522
AGTGCAGAGTGGACAGGATGTGGTGGAGGTGAGAGA,ETS1 binding intensity,[1],5690
same,RUNX1 binding intensity,[4],723
CTTGCTTGAGTCACAGGAAACCACTCAGAGGCTAAC,ETS1 binding intensity,[1],2600
GCGCAAAGCCGGAAGGAGGGGTTTGCGGCTGGGGAG,ETS1 binding intensity,[1],1730
same,RUNX1 binding intensity,[4],769
GGGTCGCGGCCTTCCGGCGAACGCGGTTACCGTGGA,ETS1 binding intensity,[1],555
same,RUNX1 binding intensity,[4],853
TGCGAGGTTGCCAGGAAACCGCGAAGCCGAGGTCCC,ETS1 binding intensity,[1],808
GGGTTGGGTGCCGGATGCGGTGAGTGAGGTTCTCAT,ETS1 binding intensity,[1],2930
same,RUNX1 binding intensity,[4],917
TCCAGCTCCACAGGATGTGGTGAGTGAAGCAGCAAG,ETS1 binding intensity,[1],2590
same,RUNX1 binding intensity,[4],694
CCGTGTCAGTGAGGATGTGGGCTGCCGGGCTGGGCG,ETS1 binding intensity,[1],491
GAAAGCACGTGTTTCCTGCGGCTGCACCCCAGCACC,ETS1 binding intensity,[1],479
TCGGAACGGAAGGGAGGCACGAAACCGCGAGTGGAG,ETS1 binding intensity,[1],607
GACTTTTACGGAAATAGCAGTCCAAAACCGCGTCTA,ETS1 binding intensity,[1],691
same,RUNX1 binding intensity,[4],868
CTGCCTTGCTTTTCCGGTCGCCGCGGTCCTCTGCGC,ETS1 binding intensity,[1],2130
